# Measurements taken from PubChem BioAssay (NCATS).
# Results filed as inconclusive are left out. Unmarked numbers belong to inactive results. Active and inactive are the calls of the source. The call rests on the fitted dose curve; in most records, active means well fitted inhibition curve with a large enough effect; inconclusive means small, poorly fitted or top-dose-only effect; inactive means flat fitted curve, though single readings scatter.
# Target: Calcium and integrin-binding protein 1 (Homo sapiens) (UniProt Q99828)
# Experiment: Primary qHTS for Identification of Calcium Integrin Binding Protein 1 (CIB1) Competitor (AID 1508620);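 further: GST tagged CIB1 binding a fluorescein labelled alphaIIb integrin peptide tracer; top concentration of the series differs between compounds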
# Details: CIB1-GST / FITC-alphaIIb peptide fluorescence polarization; series mostly up to 114 µM; activity change, negative = inhibition: at the top concentration
# Summary of the method: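 Fluorescence polarization competition: CIB1-GST (1 uM final) preincubated with compound 15 min at room temperature, then FITC-labeled alphaIIb peptide (100 nM final) added for another 15 min. Polarization read at Ex 480/Em 540.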
# On the % scale 0 is the no-effect control and ±100 the full control effect.
# Sequence of Calcium and integrin-binding protein 1 (Homo sapiens) (Q99828 whole entry, looked up): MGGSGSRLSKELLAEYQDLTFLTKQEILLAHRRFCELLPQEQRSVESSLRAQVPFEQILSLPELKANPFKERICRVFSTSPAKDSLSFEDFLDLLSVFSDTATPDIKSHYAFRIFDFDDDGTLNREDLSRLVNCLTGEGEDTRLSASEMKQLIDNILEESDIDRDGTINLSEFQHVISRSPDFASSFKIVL
Structure (SMILES),"activity change, negative = inhibition",Potency
CC(=O)Nc1sc2c(c1-c1cnn(C(C)=O)c1)CCNC2,0.0416%,–
O=C(/C=C/c1cccc(Cl)c1)Nc1cccc([S+](=O)([O-])Nc2ccccc2F)c1,18.9%,–
N#Cc1nc(-c2cccc3ccccc23)oc1N,3.27%,–
N#Cc1nc(Nc2cccc(-c3ccccc3)c2)nc(NC2CCCC2)n1,4.96%,–
c1nc(NCCc2cnc[nH]2)c2cc(-c3ccc4c(c3)OCO4)ccc2n1,–,inactive
COc1ccc(C2Nc3ccccc3C(=O)N2Cc2cccnc2)cc1COc1c(C)cc(NC(C)=O)cc1C (stereo not drawn),2.45%,–
Cc1ccc(NS(=O)(=O)c2cccc(Cl)c2)cc1C,6.33%,–
NC(=O)C1CCN(c2nc(-c3cccnc3)cs2)CC1,-3.29%,–
O=C1Nc2ccccc2/C1=C/c1cc(Cl)c(O)c(Cl)c1,–,inactive
COc1ccc(C2Nc3ccccc3C(=O)N2Cc2cccc3ccccc23)cc1COc1ccc(NC(C)=O)cc1 (stereo not drawn),1.06%,–
CC(C)c1ccccc1-c1nc2c(c(NCc3ccc(-c4cccnc4)cc3)n1)CNC2,-1.1%,–
CCOc1ccc(CCNC(=O)c2cc3c(s2)CCC3)cc1OCC,19.4%,–
c1cncc(-c2ccc(CNc3nc(-n4ccnc4)nc4ccccc34)cc2)c1,6.93%,–
Cn1ncc(-c2nnc(-c3ccccc3)n2CCCn2ccnc2)c1N,-0.693%,–
O=S(=O)(NCCCCNS(=O)(=O)c1c(F)cccc1F)c1ccc2c(c1)OCCO2,-5.32%,–
Oc1ccc(CNc2cccnc2)c2cccnc12,4.29%,–
CC(O)c1cc2c(s1)c1cnn(Cc3ccccc3F)c(=O)c1n2C (stereo not drawn),-0.526%,–
CCOc1ccc(CCNC(=O)c2cc3sccc3n2C)cc1OCC,-3.39%,–
